Over roughly 9,900 sequences, “r (bound/input frequency ratio)” has its median near 0.7; the highest 2% begin near 6.5. Only a selection was taken, and the highest values are over-represented in it overall.
B1: ENSMUSG00000058297.485|Spock2 (ssRNA)
RNA: GGGAGUUCUACAGUCCGACGAUCGCUUCGAUAUCCGCAUGCUACUGGAGCUGCCCUACUAAGAGCCUCCUUAGCCCUGGGUGCUGGGAAGGAUGGUGUACGUUGGGGAAGUUUGAGGUUGGAGAGAGUAAAUGUGCCUUGAGAGACCACUCAGAGGUCCCAGGAGGAACGGGGGCGGGGCUUAGCCUGGGAGUUCUGGCAGGAGGCAAAGUUGGUGAGAGUCCUGGGACAUCUUACCCCCAGUGUUCCACAGGAGUCGUGACCACGUGUGAUGGGUGGGCACAGGUCUGCCUUGCUCCAGCCCCUCUUGCGGUCGCACUAGUGUGGAAUUCUCGGGUGUCAAGG
B2: ENSMUSG00000004113.268|Cacna1b (ssRNA)
RNA: GGGAGUUCUACAGUCCGACGAUCGCUUCGAUAUCCGCAUGCUACGUGUUACAAGAAACUGGCAGGAAGGAAAUGGCCCUGGAACAGGCCAGGUGCCUAGAGCUAAGUCAGGCCCCUGGCUUAGCACUAGAAAAAAUAAAACCUCAUGGCUGCUUUGCAAAGGGAAAACCCAUGCUCAGGAAGGUGUUCAGUGUGCACAGAUAGCUGGGAGGCCACGAGAGAAAGGUUGCACACAGACAGGCAGGCACUCCUUGGUGUGGUCUCUCUGUUUUGAAACUUCUGAUGACUUCUUGGUGGCUUGUUGCUCUUGCGGUCGCACUAGUGUGGAAUUCUCGGGUGUCAAGG
B3: ENSMUSG00000029028.187|Lrrc47|67:71 (ssRNA)
RNA: GGGAGUUCUACAGUCCGACGAUCGCUUCGAUAUCCGCAUGCUAGUCAGCGUGUCCCACUAUUCAUGUCCCAUCUCUGUGCAUCCUGACUGCGCACAUCCCAUCUCCGCAACACAACGCAUCUGUACCAGCACACAGCUGCCAUCCCUCGAGCCACAGUGCCUGGUCCUAAGGACCCAGCAGCUGCACAGAGGACUUGGUGGCCCCGUGCCUUGCCAUCUGGCUGAGAAGAGAACCAGACCCUCAGCCUUCCCCCUCGACACCUUCUCGUUGGUGACCUCUGACCUUAAAGGACCAUUUCUACCCUCUUGCGGUCGCACUAGUGUGGAAUUCUCGGGUGUCAAGG
B4: ENSMUSG00000061578.966|Ksr2 (ssRNA)
RNA: GGGAGUUCUACAGUCCGACGAUCGCUUCGAUAUCCGCAUGCUAGCCCUGGAUGUGACUAUAUGUGCUGAGAAGGGAAGGUAGUUUUCCCCCAGAAAGUCCCUUCUAAUAAACAUUGAUGACUUUAGAAUCCAUGACUCAGAAUUUUCCAGAGACCCAAUCCCUCGGGGUCCACUUAGUGAUGGGACCAUACAAGAGUUUAUUUCCAAUUAGAGAAUUGGGUCAACUGGGAAAGGCUUCUUUCCUGGUAACCCUGCUACUGAUACUAUGUUGAAACAGGAAUCGACUCUAACUGCUUUUUGGCCCUCUUGCGGUCGCACUAGUGUGGAAUUCUCGGGUGUCAAGG
B5: ENSMUSG00000031028.668|Tub (ssRNA)
RNA: GGGAGUUCUACAGUCCGACGAUCGCUUCGAUAUCCGCAUGCUAGGCAAAAUUUCUCUAGCUGAGAGCACACUUAGCCAGUUUUCACGCCUAGAACAUAUAUGUCGAUUUGCACAUGAUUGUCUUUUCCUAUUUUGGAGUGGUCAGACAUUUUAUUUUUGUUCAAAAUUAUCUGGAGUUUUAGACAAACUUGCAAAACUGUGCUUUUAUUAAGUGACUUUUUGAAUAAACUUUUUGGUAUUCUGAAGCAAAUGUAUUUAUUUAUUGGUAUGUGCAAUGACAAACUUGGUAUUUUCCCAUAAUGACUCUUGCGGUCGCACUAGUGUGGAAUUCUCGGGUGUCAAGG
B6: ENSMUSG00000061578.140|Ksr2 (ssRNA)
RNA: GGGAGUUCUACAGUCCGACGAUCGCUUCGAUAUCCGCAUGCUAGGCUGUGGCAAGAGAGUUCUGGUGUGUUCUCUCUGUGGGGCUAGCAAUGCCGGGGUUAAGUUCUCCCUCGGUGAUGGAGACGGUCCUGGGUAUGCAUGAUGGGUUACAUGGGUGUGUGUGUGUGUGUAACUGUUUACAAUGGUCUCCCUGCCUCUCACGGGCUGUGUUCCAGGAGAAUGCACAUAGAGAGGUUCUGUGGUCUCUGCUGUCGCCUGGUGCUGAAUCCUGAGUGGUUUCCCCACUGAGGACCCUGUGACCCUCUCUUGCGGUCGCACUAGUGUGGAAUUCUCGGGUGUCAAGG
B7: ENSMUSG00000061578.854|Ksr2|32:36 (ssRNA)
RNA: GGGAGUUCUACAGUCCGACGAUCGCUUCGAUAUCCGCAUGCUAAGAGCAAUACAGGAAAAGGUCAGGGGUGAGAACACACAUUGCCACUUCCUCCAGCUAGGACCUUUGAGCAUCACAUUGUGAAGCCAUCCAGGGACUUGGGGGUUAGGUCAGAGGUAUCAAUACAUCUCCGGAAACAUCGUCACAGAUACCUAGAGGUACUUCAUUGAUCCCUUGAAAAGCAUGUCUUAAUUCUGUUAAGAUGUCAAUCAAGAUUACACAUCUCACUGCUUCACAGGCCAUCAGGGCCCCAUUCUGAGGUCCUCUUGCGGUCGCACUAGUGUGGAAUUCUCGGGUGUCAAGG
B8: ENSMUSG00000090935.379|Synj2bp (ssRNA)
RNA: GGGAGUUCUACAGUCCGACGAUCGCUUCGAUAUCCGCAUGCUAAGAUGCAGGGAUAUUGGUGAGGUGGGAGCUGUCCUGUUUAUGUAACAUCUAAGUUGGUUUUAGAGUACUGAGGAUAGUUGAACCAAGCCUAUUUUUUUUCCACUUUAACAAAAUAAUUUCCUUCUUUUCAGUAAAUUGGCCAGACUAUUAUUUUGACAUAAGAUUAUGAAGAGUUUUCCCGACAGUCUAGCAGUCACUUAACAGAUGUUGAUUGCACAUUAGUUUUGUCAGGACACCUUUAUAAAAAGAGAAAUGCACAUCUCUUGCGGUCGCACUAGUGUGGAAUUCUCGGGUGUCAAGG
B9: ENSMUSG00000061578.1219|Ksr2 (ssRNA)
RNA: GGGAGUUCUACAGUCCGACGAUCGCUUCGAUAUCCGCAUGCUACAGCAUGCUUCACUCUAUGAAUGAGCCGCUGGGAUAUUGACAUGGAGAUGUGUUGAUGGAAAAAGCCUCCACACCCAACAUAACUCUCCAGAGAGAUAUUGAAAGUGAUGGGCAGAGAGUCUGACAAUGACCCAGGGGUCAUUGUGAGUCCUAGGCUGAAUCUGUAAUGGGGUCCAAAGUGCAGGAGAGACUGCAUUCACCUUGUUGGUGGGGUGGGGCUUCUUUCAUUACUUUAAGUAUCUGUAUGGGCUUGAGGCAUGCUCUUGCGGUCGCACUAGUGUGGAAUUCUCGGGUGUCAAGG

Each binder was assayed against TDP-43 (Homo sapiens, UniProt Q13148 1-414) (assay: RNA Bind-n-Seq with designed 260-mer pool; 25 mM Tris-HCl, 150 mM KCl, 3 mM MgCl2, BSA (printed 500 mg/mL), 20 units/mL SUPERase IN; pH not stated; 500 nM RNA pool, 1 h, 4 C; TDP-43 5, 50, 500 nM; high values mean tight binding). Details: protein: recombinant; tags: SBP (GST cleaved off with PreScission; pGEX-GST-SBP).
In short: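 In 25 mM Tris-HCl, 150 mM KCl, 3 mM MgCl2, BSA and SUPERase IN, 500 nM of an in vitro-transcribed 260-nt 3′ UTR oligo pool was incubated for 1 h at 4 °C with SBP-tagged TDP-43 (5, 50 or 500 nM) captured on streptavidin beads. RNA remaining after washes was biotin-eluted, reverse transcribed, PCR-amplified and sequenced. Binding, R, is the bound-sample abundance of each oligo, normalized to mapped reads, divided by its abundance in input. Each duplicate used a separate, independent protein batch.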

TDP-43, sequence (Q13148 whole entry): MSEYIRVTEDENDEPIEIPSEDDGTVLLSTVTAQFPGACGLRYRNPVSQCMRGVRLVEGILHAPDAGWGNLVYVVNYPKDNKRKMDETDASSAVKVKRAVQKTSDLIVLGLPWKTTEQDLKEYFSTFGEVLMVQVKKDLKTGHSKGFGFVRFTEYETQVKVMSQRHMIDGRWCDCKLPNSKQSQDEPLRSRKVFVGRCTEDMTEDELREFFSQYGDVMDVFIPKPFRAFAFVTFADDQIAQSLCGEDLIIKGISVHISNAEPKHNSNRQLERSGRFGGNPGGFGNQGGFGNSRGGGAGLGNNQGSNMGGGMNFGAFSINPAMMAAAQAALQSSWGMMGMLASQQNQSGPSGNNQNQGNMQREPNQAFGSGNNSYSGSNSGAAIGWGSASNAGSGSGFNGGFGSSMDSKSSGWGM

Point of comparison: B1, binding signal 5.55 R (bound/input frequency ratio). Against it:
- B2 — lower, 0.57 R (bound/input frequency ratio)
- B3 — lower, 1.42 R (bound/input frequency ratio)
- B4 — lower, 0.302 R (bound/input frequency ratio)
- B5 — lower, 0.159 R (bound/input frequency ratio)
- B6 — lower, 5.07 R (bound/input frequency ratio)
- B7 — lower, 0.103 R (bound/input frequency ratio)
- B8 — lower, 0.043 R (bound/input frequency ratio)
- B9 — lower, 0.535 R (bound/input frequency ratio)

Reference: paper PMC12864922, “TDP-43 directly inhibits mRNA accumulation in neurites through modulation of mRNA stability”
